# Reference: PubChem BioAssay (Tox21)
# Records with an inconclusive call do not appear. Unmarked numbers belong to inactive results. The source made the active and inactive calls. The call rests on the fitted dose curve; in most records, active means well fitted cell-killing curve with a large enough effect in the repeat runs; inconclusive means weak or mixed curves; inactive means flat fitted curve, though single readings scatter.
# Test: qHTS RealTime-Glo MT Cell Viability Assay in HepG2 cells - 8 hour (AID 1224873); further: nearly all actives have a fitted effect of over 55% in size
# Settings: RealTime-Glo luminescence; series mostly up to 76.8 µM
# Description: National Center for Advancing Translational Sciences [NCATS]
# NIH Chemical Genomics Center [NCGC]
# U.S. Environmental Protection Agency [EPA]
# National Institutes of Environmental Health Sciences [NIEHS]
# National Toxicology Program [NTP]
# U.S. Food and Drug Administration [FDA]
# Measure of cell viability is critical in the cell-base assay. Analysis of cell viability is necessary for the characterization of cell responses to cytotoxic drugs and environmental stress. A RealTime-Glo MT Cell Viability Assay to monitor cell viability in real time of continues cell culture during 40 hours of compound treatment was used to screen Tox21 10K library compounds in HepG2 cells. The RealTime-Glo MT Cell Viability Assay is a nonlytic, homogeneous, bioluminescent method to measure cell viability in real time using a simple, plate-based method. The assay involves adding NanoLuc luciferase and a cell-permeant prosubstrate to cells in culture. Viable cells reduce the proprietary prosubstrate to generate a substrate for NanoLuc luciferase. This substrate diffuses from cells into the surrounding culture medium, where it is rapidly used by the NanoLuc Enzyme to produce a luminescent signal. The signal correlates with the number of viable cells, making the assay well suited for cytotoxicity studies.
# Tox21 Assay Protocol Summary:
# The mixture of HepG2 cell suspension and reagents were dispensed at 600cells/6 ul/well in 1536-well tissue culture treated black solid bottom plates using a Multidrop dispenser. After the assay plates were incubated at a 37 C/5% CO2 incubator for 5 hours, 23 nL of compounds dissolved in DMSO, positive and negative controls was transferred to the assay plate by a pintool work station. The plates were incubated at 37 C for 40 hours. The luminescence intensity were measured at 0h, 8h, 16h, 24h, 32h and 40h time points using ViewLux plate reader during compound treatment.
# On the % scale 0 is the no-effect control and ±100 the full control effect.
SMILES,outcome,"viability change, negative = cytotoxic"
O=P(O)(O)OP(=O)(O)O,inactive,–
O=C(OCC(COC(=O)c1cccnc1)(COC(=O)c1cccnc1)COC(=O)c1cccnc1)c1cccnc1,inactive,–
CN(C)CCOCCO,inactive,–
NCCN1CCOCC1,inactive,–
CC(=O)OC(C)OC(=O)C(C)c1ccc(-c2ccccc2)c(F)c1 (stereo not given),inactive,–
ClCCCl,inactive,–
CC(=O)Nc1cccc(C)c1,inactive,–
BrCc1cccc(Oc2ccccc2)c1,inactive,–
CCCCCCCCCC(C)=O,inactive,–
Cc1cc(NC(=O)C2=C(O)c3ccccc3S(=O)(=O)N2C)no1,inactive,–
CC(C)OC(=O)CCCCC(=O)OC(C)C,inactive,–
Cc1c(I)c(=O)n(-c2ccccc2)n1C,inactive,–
NC(CO)C(=O)NNCc1ccc(O)c(O)c1O (stereo not given),inactive,–
CC(=O)NCc1c(I)c(NC(C)=O)c(I)c(C(=O)O)c1I,inactive,–
C=C(C)C1CCC(C)(O)CC1 (stereo not given),inactive,–
C[C@H](N)[C@H](O)c1cccc(O)c1,inactive,–
CC(CN)CC(C)(C)CCN (stereo not given),inactive,–
C=C(C)C(=O)OCCN(CC)CC,inactive,–
Cc1cccc(C)c1OCC(C)N (stereo not given),inactive,–
COC(=O)CCc1ccc(OCC(O)CNC(C)C)cc1 (stereo not given),inactive,–

SMILES,outcome,"viability change, negative = cytotoxic"
Cc1ccc2c(c1)OCC(=O)CO2,inactive,–
O=C(O)Cc1cn(-c2ccccc2)nc1-c1ccc(Cl)cc1,inactive,–
O=C(Nc1ccc(Cl)c(Cl)c1)C1CC1,inactive,–
CC(C)CCCCOC(=O)c1ccccc1C(=O)OCCCCC(C)C,inactive,–
CC(C)(C)OC(=O)c1ccc(O)cc1,inactive,–
CC(=O)/C=C/C1C(C)=CCC(C)C1(C)C (stereo not given),inactive,–
Cc1ccc(C=O)cc1C,inactive,–
COc1ccc(OC)c(Cl)c1,inactive,–
COc1ccc(C2CNC(=O)C2)cc1OC1CCCC1 (stereo not given),inactive,–
CC(=O)c1sc(C)nc1C,inactive,–
OCCN(CCO)c1cccc(Cl)c1,inactive,–
COCCOCCOCCOCCOCCO,inactive,–
O=C1c2ccccc2C(=O)c2cc(S(=O)(=O)O)ccc21,inactive,–
O=S(O)(O)=S,–,0.222% [at 6.97 µM]
N#Cc1ccc(C(=O)O)cc1,inactive,–
C[C@@H]1O[C@@H](O[C@@H]2[C@@H](O)[C@H](OCCc3ccc(O)c(O)c3)O[C@H](CO[C@@H]3O[C@H](CO)[C@@H](O)[C@H](O)[C@H]3O)[C@H]2OC(=O)/C=C/c2ccc(O)c(O)c2)[C@H](O)[C@H](O)[C@H]1O,inactive,–
CCCOC(=O)C(C)O (stereo not given),inactive,–
C=CCCCCCCCCCCCC,inactive,–
CN1CCN(CC(=O)N2c3ccccc3C(=O)Nc3cccnc32)CC1,–,0.562% [at 6.97 µM]
Cc1ccccc1N=O,inactive,–
